Assay results as given in PubChem BioAssay (NCI).
Compounds without any hit were thinned out: in the full panel of roughly 83,000, 20% have a hit.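 Single-concentration screen, 48 h exposure, 96-well plates. Endpoint: percent growth. Below 10 = active.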 Unmarked numbers belong to inactive results. Active and inactive are the calls of the source.

Tested on: COLO 205 colon
Assay: NCI-60 one-dose screen, 48 h (100 = growth as untreated, 0 = no growth, -100 = all killed)
Conditions: 10 µM unless noted
Description: Cells are grown in 96 well plates and exposed to the test compound for 48 hours. Compounds are tested at a single concentration, which is 10^-5 M for most compounds. The reported endpoint is percent growth (GI% or GIPRCNT), where numbers from 0 - 100% represent growth inhibition, and numbers from -100% - 0 represent cell death. For example, a value of 40 represents 60% growth inhibition. A value of 0 means no net growth occurred over the course of the experiment. A value of -40 indicates 40% of cells at the beginning of the experiment died by the end of the experiment. A value of -100 means all cells are dead at the end of the experiment.
NCI-60 Human Tumor Cell Lines Screen was performed using the standard one-dose NCI protocol, which is described in more detail at https://dtp.cancer.gov/discovery_development/nci-60/default.htm.
Compounds with GIPRCNT values below 10 were considered active. Activity score was based on GIPRCNT using the following formula: […]
Score is 0 for GIPRCNT values of 100 or above, 50 for GIPRCNT values of 0, and 100 for GIPRCNT values of -100.

| SMILES | growth |
| --- | --- |
| O=C(Nc1cccc(C2=NCCN2)c1)c1cccc(C(=O)Nc2cccc(C3=NCCN3)c2)c1 | 99.8% |
| C#C[C@]1(O)CC[C@H]2[C@@H]3CC=C4c5nc(N)sc5CC[C@]4(C)[C@H]3CC[C@@]21C | 80.5% |
| COc1cc(NCc2ccccc2O)c2ncccc2c1 | 96.9% |
| COc1cc(C)cc2oc3oc(=O)c(-c4nc5ccccc5s4)cc3c(=O)c12 | 110% |
| C=CCCCCCCCCC(=O)OC(C)C | 105% |
| CC1(C(=O)O)CCC(N)(C(=O)O)C1(C)C (stereo not given) | 104% |
| CC1(C)C(=O)/C(=C\c2cccnc2)C[C@]2(C)[C@H]3CC[C@@H]4[C@H]5[C@H](C(=O)/C=C/c6cccnc6)CC[C@]5(C(=O)O)CC[C@@]4(C)[C@]3(C)CC[C@@H]12 | -55.9% [100 µM] (active) |
| COc1cc(C)cc2oc3oc(=O)c(C(=O)c4cc5cc(Br)ccc5o4)cc3c(=O)c12 | 125% |
| CCc1ccc(NC(=O)N[C@@H](Cc2cc(F)cc(F)c2)C(=O)N[C@@H]2C(=O)N3C[C@H](O)C[C@H]3C(=O)N3CCOC[C@H]3C(=O)N[C@@H](C)C(=O)N3C[C@H](C)C[C@H]3C(=O)O[C@H]2C)cc1 | 11.1% |
| Cc1cc(C)c(S(=O)(=O)/N=c2/n(-c3ccccc3)nc3n2CCN3C2=NCCN2)c(C)c1 | -28.9% (active) |
| CCN(CC)c1ccc(/C=C/C=C2\NC(=O)NC2=O)cc1 | 33.7% |
| CCN(CC)CCCC(C)Nc1c2ccc(C)cc2nc2ccc(OC)cc12 (stereo not given) | -40.4% (active) |
| CCN(CC)c1ccc2cc(C(Nc3ccc(Cl)cc3)c3nnnn3C(C)(C)C)c(=O)oc2c1 (stereo not given) | 114% |
| CCCCCn1c(C)cc(/C=C\c2ccc3cc(C)ccc3[n+]2C)c1C | -92.5% (active) |
| C=CCCCCOc1ccccc1-c1cnc(OCCCCC=C)n1C | 46% |
| Nc1cc(C(=O)O)[nH]c(=S)n1 | 112% |
| COc1ccc(CC(C#N)c2ccc(Cl)cc2)cc1 (stereo not given) | 94% |
| O=C1NC(=O)C(Cc2ccc(OCc3ccc(-c4cc(F)c(F)c(F)c4)cc3)cc2)S1 (stereo not given) | 97.6% |
| C=C(C)[C@@H]1CC[C@]2(C(=O)NCCCCCCN(CCCN)CCCN)CC[C@]3(C)[C@H](CC[C@@H]4[C@@]5(C)CC[C@H](OCCCN)C(C)(C)[C@@H]5CC[C@]43C)[C@@H]12 | 18.9% [100 µM] |
| COC(=O)c1c(C)[nH]c(/C=C2\N=C(c3ccc[nH]3)C=C2OC)c1C | -54.2% (active) |

| SMILES | growth |
| --- | --- |
| CC(C)CCSc1nc(N)nc2nc[nH]c12 | 102% |
| COc1ccc(/C=C(/C(=O)c2ccc(Cl)cc2)C(=O)C(F)(F)F)cc1 | 110% |
| COc1cc2c(cc1OCCCCCOc1ccc(-n3c(C)nc4ccccc4c3=O)cc1)N=C[C@@H]1CCCN1C2=O | -22.3% (active) |
| Cc1ccc(N)c(O)c1 | 132% |
| C=C(CN=[N+]=[N-])[C@@H]1CC[C@]2(C)[C@H](CC[C@@H]3[C@H]4[C@H]5OC(=O)[C@@]4(CCC5(C)C)CC[C@]32C)[C@@]1(C)CCC#N | 100% [100 µM] |
| Cc1cc(C)c(O)c(CNCCCNCc2cc(C)cc(C)c2O)c1 | 9.05% (active) |
| CC[C@]1(O)CC2CN(CCc3c([nH]c4ccccc34)[C@@](C(=O)OC)(c3cc4c(cc3OC)N(C=O)[C@H]3[C@@](O)(C(=O)OC)[C@H](OC(C)=O)[C@]5(CC)C=CCN6CC[C@]43[C@@H]65)C2)C1 (stereo not given in full) | -61.1% (active) |
| O=C1/C(=C\c2cn(CC(O)CN3CCCCC3)c3ccccc23)c2ccccc2N1c1c(Cl)cccc1Cl (stereo not given) | -99.1% (active) |
| COc1cccc(-c2[nH]c(=S)ncc2C(=O)c2ccccc2)c1 | 84.7% |
| CCCCC(CCCCCC(CCCC)C1NC(C)Cc2cc(OC)c(OC)cc21)C1NC(C)Cc2cc(OC)c(OC)cc21 (stereo not given) | -96.9% (active) |
| C#CCNC(=O)CC[C@@H](C)[C@H]1CC[C@H]2[C@@H]3CC[C@@H]4CC(=O)CC[C@]4(C)[C@H]3CC[C@]12C | -70.9% [100 µM] (active) |
| O=C(CCN1CCCCC1)c1ccc2ccccc2c1 | 112% |
| CC(C)C1=NOC(=O)C1=Cc1cn(-c2ccccc2)nc1-c1ccc(Cl)cc1 | 99.6% |
| CC(=O)O.CC(=O)O.O.[Fe] | 101% |
| Cn1cc(-c2noc(-c3cn(C)c4ncc(F)cc34)n2)c2cc(Cl)ccc21 | 55.5% |
| COc1ccc(-c2nc3ccccn3c2/C=C/C(=O)c2cc(OC)c(OC)c(OC)c2)cc1OC | 17.9% |
| CC1=CC[C@@H]2C(C)(C)C(=O)CC[C@@]2(C)[C@@H]1COc1ccc2ccc(=O)oc2c1 | 71.1% |
| NC(=O)CC1C=CCC1 (stereo not given) | 114% |
| COc1ccc2c(c1)c(-c1noc(-c3cn(C)c4ncc(F)cc34)n1)cn2C | 88.3% |
| CCN(CC)CCCOc1ccc2c(c1)O/C(=C\c1cccc(OC)c1)C2=O | 94.7% |
